According to PubChem BioAssay AID743395 (Broad Institute, 2014):
About 480 (40%) of roughly 1,200 compounds were called active. So high a share suggests a set chosen from earlier hits. Only a sample is shown. Entries with a potency or affinity are not part of this list. Unmarked numbers belong to inactive results. How the calls were made is not given here.

Assay: viability loss in human hepatoma cells – cell-based, CellTiter-Glo luminescence, cherry-pick, set 2, cytotoxicity control, dose response (AID 743395);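 further: 0% = neutral control wells and -100% = positive control wells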
Settings: HepG2 viability, CellTiter-Glo ATP luminescence, 72 h; series mostly up to 26 µM; activity change, negative = cytotoxicity: at the top concentration

| Compound | activity change, negative = cytotoxicity |
| --- | --- |
| COCCCNc1nnc(Cc2ccc(Cl)cc2)c(=O)[nH]1 | -22% |
| N#CCC(=O)N/N=C/c1cn(Cc2cccc3ccccc23)c2ccccc12 | 5.87% |
| O=C(CN1CCN(S(=O)(=O)c2ccccc2)CC1)Nc1ccccc1Cl | -11.1% |
| COc1ccc2oc(C(=O)N3CCN(C(=O)c4ccco4)CC3)c(C)c2c1 | -4.08% |
| COc1ccc(NC(=O)c2ccc(NC(=O)c3nc4nccc(C)n4n3)cc2)cc1 | -15.4% |
| CCCc1nc2ccccc2c(C(=O)OCC(=O)NCc2ccc3c(c2)OCO3)c1CC | -28.8% |
| COc1ccc(CC(=O)Nc2nccs2)cc1S(=O)(=O)N1CCOCC1 | -8.61% |
| Cc1ccc(S(=O)(=O)N2CCOCC2)cc1NC(=O)COC(=O)c1ccc(Cl)nc1 | 4.96% |
| Cc1ccc(S(=O)(=O)Nc2ccc3c(c2)C(=O)N([C@@H](C)CO)C[C@H](C)[C@H](CN(C)S(=O)(=O)c2ccc(C)cc2)OCCCC[C@@H](C)O3)cc1 | -3.79% [at 23.5 µM] |
| COc1ccc(S(=O)(=O)Nc2ccc3c(c2)C(=O)N([C@@H](C)CO)C[C@@H](C)[C@H](CN(C)Cc2ccc(Oc4ccccc4)cc2)O3)cc1 | 14% |
| C[C@@H]1CN([C@H](C)CO)C(=O)c2cc(NC(=O)Cc3ccccc3)ccc2O[C@@H]1CN(C)S(C)(=O)=O | 6.51% [at 23.5 µM] |
| C[C@H](CO)N1C[C@H](C)[C@H](CN(C)C(=O)NC2CCCCC2)Oc2ncc(-c3cc4ccccc4o3)cc2C1=O | -3.27% |
| COc1ccc(S(=O)(=O)Nc2ccc3c(c2)C(=O)N([C@H](C)CO)C[C@@H](C)[C@@H](CN(C)Cc2ccc(C(F)(F)F)cc2)O3)cc1 | -4.66% |
| Cc1ccc(S(=O)(=O)N(C)C[C@@H]2OCCCC[C@@H](C)Oc3ccc(NS(=O)(=O)c4ccc(Cl)cc4)cc3C(=O)N([C@@H](C)CO)C[C@@H]2C)cc1 | -3.66% |
| N#C[C@@H]1[C@H](c2ccc(-c3cccc(F)c3)cc2)[C@H](CO)N1C(=O)NC1CCCC1 | -16.6% |
| CCCNC(=O)N1[C@H](CO)[C@@H](c2ccc(C3=CCCC3)cc2)[C@@H]1CN(C)C(C)=O | 7.91% |
| CCOc1ccccc1N1CCN(C(=O)c2cc3ccccc3cc2OC)CC1 | -16.5% |
| Cc1nn(C)c(C)c1/C=C/C(=O)O | -1.57% |
| COc1cc(/C=C/C(=O)O)cc(S(=O)(=O)Nc2ccc3cn[nH]c3c2)c1OC | 1.05% |
| O=C(CSC1=NNC(c2ccccn2)S1)Nc1ccccc1 (centres undefined) | -4.35% |
| COc1ccc(C)cc1NC(=O)CNC(c1ccccc1)c1ccc(C)cc1 (centres undefined) | 8.87% |
| CN(C)S(=O)(=O)c1ccc2c(c1)/C(=C/c1cc3c([nH]1)CCCC3)C(=O)N2 | -13% |
| CN(c1ccc(O)cc1)c1nc(-c2cccs2)cs1 | -12.2% |
| COC(=O)Cn1c(=NC(=O)c2cc(-c3cccs3)nc3ccccc23)sc2cc(S(N)(=O)=O)ccc21 | -5.09% |

| Compound | activity change, negative = cytotoxicity |
| --- | --- |
| C=CCN=c1scc(C)n1/N=C/c1ccc(O)c(O)c1 | -26.3% |
| COCOc1cccc(CN2CCC(C)(Oc3cccc(C#N)c3)C2)c1 (centres undefined) | -17.5% |
| O=C(NCc1cccs1)c1cc(-c2ccccc2)nn1CC1CC(c2cccc([N+](=O)[O-])c2)=NO1 (centres undefined) | -7.8% |
| C=CCN1C(=O)/C(=C/C=C2/N(CC)c3ccc(S(=O)(=O)N(C)C)cc3N2CC)SC1=S | -19.1% |
| COc1ccc2c(c1)C(=O)CC(c1ccc3c(c1)OCCO3)O2 (centres undefined) | -9.83% |
| COc1ccc(C2CN=NC23CCc2ccccc2C3=O)cc1 (centres undefined) | -5.59% |
| CCOc1ccc(Cl)cc1C1=CC(=O)C[C@H](c2ccc(OC)cc2)C1 | -6.55% |
| CCOC(=O)c1[nH]c(C)c(/C(O)=C2\C(=O)C(=O)N(CCCN3CCOCC3)C2c2cccs2)c1C (centres undefined) | 10.2% |
| CC(C)CC1Nc2ncnc(N3CCN(c4ccccn4)CC3)c2N(Cc2ccc(Br)cc2)C1=O (centres undefined) | -0.413% |
| COc1ccc(-n2nnnc2C(c2ccccc2)N2CCN(C/C=C/c3ccccc3)CC2)cc1 (centres undefined) | -7.14% |
| O=C(NNC(=O)c1ccncc1)Nc1ccc(Cl)cc1 | 10.9% |
| CCN1C(=O)[C@H]2[C@@H](c3ccc(-c4ccc(Cl)c(Cl)c4)cc3)N[C@@](C)(C(=O)OC)[C@H]2C1=O | -4.63% |
| NC(=O)CC(NC(=O)Cc1ccc(Br)cc1)c1ccc(NC2CC3CCC2C3)c([N+](=O)[O-])c1 (centres undefined) | -30.8% |
| CN(C)/C=C1\C=C2C(=O)c3ccccc3N2C1=O | -9.76% |
| CC(O)CNc1nc(N)[nH]c(=O)c1N=Nc1ccccc1 (centres undefined) | 9.61% |
| CCC(C(=O)OCC(=O)C1(O)CCC2C3CCC4=CC(=O)CCC4(C)C3C(O)CC21C)C(C)C (centres undefined) | -8.94% |
| OC[C@@H]1[C@@H](c2ccccc2)C2(CN(Cc3ccccc3F)C2)N1Cc1ccccc1F | -2.23% |
| NC(=O)c1cc(Cl)ccc1OCC(=O)NC1CC1 | -6.69% |
| O=C(c1ccccc1F)N1CC[C@@H]2[C@H](CO)Nc3ccc(Br)cc3[C@@H]21 | -27.6% |
| COc1ccc(C#Cc2ccc3c(c2)[C@@H]2[C@@H](CCN2C(=O)c2cccc(F)c2)[C@@H](CO)N3)cc1 | -3.32% |
| O=C(NCc1nnnn1-c1ccc(Cl)cc1)C(=O)c1c[nH]c2ccccc12 | 0.083% |
| COc1ccc(NC(=O)N[C@@H]2CC[C@@H](CCn3cc(-c4ccc(F)cc4)nn3)O[C@@H]2CO)cc1 | 9.05% [at 23.5 µM] |
| NNC(=O)c1[nH]c2ccc(Cl)cc2c1-c1ccccc1 | -17.7% |
| CC1CN(S(=O)(=O)c2cccc(C(=O)Nc3cc(Cl)ccc3N3CCOCC3)c2)CC(C)O1 (centres undefined) | -14.3% |

| Compound | activity change, negative = cytotoxicity |
| --- | --- |
| O=C(NC(Cc1ccccc1)C(=O)N1CCN(S(=O)(=O)c2ccccc2F)CC1)c1ccccc1 (centres undefined) | -13.5% |
| CC(C)(C)C(=O)OCc1nc(-c2ccc(O)c(O)c2)cs1 | -8.53% |
| CO[C@@H](CN(C)S(=O)(=O)c1ccc(C)cc1)[C@H](C)CN([C@H](C)CO)S(=O)(=O)c1cccc(Cl)c1 | 7.18% |
| COc1ccc(CNC(=O)c2cc3c(c(-c4cccc(-c5ccc(C#N)cc5)c4)n2)[C@@H](CCO)N([S@](=O)C(C)(C)C)C3)cc1 | -9.63% [at 23.5 µM] |
| CC(Sc1nc2ccccc2c(=O)n1C)C(=O)Nc1ccc2c(c1)OCCO2 (centres undefined) | -2.36% |
| COc1cccc(C(=O)c2c[nH]c(C(=O)NCCCN3CCOCC3)c2)c1 | -0.29% |
| c1ccc(CCN(Cc2ccccc2)Cc2nc(C3CC3)no2)cc1 | -4.04% |
| O=C(CCN1CCCCC1)N1CCc2c([nH]c3ccccc23)C1c1cccnc1 (centres undefined) | 0.121% |
| COc1ccc(OC)c(N/C(N)=N/c2nc(C)cc(C)n2)c1 | -5.35% |
| COc1cc(C(O)CO)ccc1OS(=O)(=O)O (centres undefined) | -16.3% |
| COc1ccc2c(c1OC)OCC2C (centres undefined) | -0.236% |
| Cc1cc(C)nc(N(C#N)Cc2cccc(Cl)c2)n1 | -20.8% |
| CCOc1ccc(C(=O)NCC(=O)NNC(=O)c2cc(C)oc2C)cc1OCC | 3.23% |
| Cc1cccc(C(=O)OCC(=O)NC(C)C2CC3CCC2C3)c1O (centres undefined) | -11.9% |
| Cc1ccc(-n2cc(-c3ccccc3)c3c(N4CCOCC4)ncnc32)cc1 | 16.3% |
| O=C(C(Cc1ccccc1)n1cccc1)N1CCCCC1 (centres undefined) | 9.04% |
| CC(C)(C)C1COc2ccccc2N1C(=O)c1cccc(Cl)c1 (centres undefined) | -1.18% |
| C/C=C/c1ccc2c(c1)O[C@@H](CN(C)C(=O)Nc1cccc(F)c1)[C@H](C)CN([C@H](C)CO)S2(=O)=O | 5.7% |
| Cc1cc2c(s1)Nc1ccccc1N=C2N1CCN(C)CC1 | -19.3% |
| CCN[C@H]1CN(CCCOC)S(=O)(=O)c2sc(S(N)(=O)=O)cc21 | 6.26% |
| Cc1cccc(N2CCN(C(=O)c3c(-c4ccccc4Cl)noc3C)CC2)c1C | -18.3% |
| O=C(c1ccc2ccccc2c1)N1CCN(Cc2ccccc2)CC1 | -13.3% |
| NC1(C(=O)O)CC1 | 11.4% |
| O=c1cnc2ccccc2n1CC1CCCCC1 | -4.42% |

| Compound | activity change, negative = cytotoxicity |
| --- | --- |
| Cc1cc(C)c(/C=C2\C(=O)Nc3ccccc32)[nH]1 | -18.6% |
| Cc1cccc(N(C)S(=O)(=O)c2ccc(-c3cc(C)no3)s2)c1 | 10.6% |
| CC(OC(=O)c1cccs1)C(=O)NC1CCCCC1C (centres undefined) | -16.4% |
| Cc1cc(C(=O)N/N=C/c2ccc([N+](=O)[O-])cc2)c2ccccc2n1 | -25.6% |
| CN(C)c1ccc2c(c1)[C@@H]1C[C@@H](CC(=O)NCc3ccc(Oc4ccccc4)cc3)O[C@H](CO)[C@@H]1O2 | -15.5% |
| CCN(CC(=O)Nc1cc(Cl)ccc1-n1cncn1)Cc1nc2ccccc2c(=O)[nH]1 | -9.39% |
| Cc1cc(C(=O)N2CC=C(c3ccccc3)CC2)c2ccccc2n1 | -29.1% |
| CCN(C(=O)COC(=O)c1cc2c(s1)CCCC2)c1c(N)n(Cc2ccccc2)c(=O)[nH]c1=O | -4.95% |
| O=S(=O)(Nc1ccc(F)cc1Cl)c1ccc(-c2cnc(C3CC3)o2)cc1 | -20.5% |
| COc1ccccc1NS(=O)(=O)c1cc(-c2cnc(C3CC3)o2)ccc1C | -17.7% |
| CC(C)c1cccc(-c2csc(C(O)c3ccco3)n2)c1 (centres undefined) | -11.9% |
| COc1ccc(OC)c(-c2nnc3n2N=C(c2ccc(OC)c(OC)c2)CS3)c1 | -34.3% |
| Cc1cc(N2CCCC2)c(F)cc1/C=C\[N+](=O)[O-] | -34.7% |
| NS(=O)(=O)c1ccc2nc(NC(=O)c3ccc4c(c3)OCCO4)sc2c1 | 4.38% |
| C/C=C/c1ccc([C@@H]2[C@H](CO)N(CC3CC3)[C@H]2CNC(=O)c2ccccc2)cc1 | -25.2% [at 23.5 µM] |
| CCOc1ccc(S(=O)(=O)N2CCCCC2)cc1NC(=O)c1ccccc1 | 18.5% |
| COc1ccc(-c2nc(-c3cccc(C)c3)no2)cc1OC | -1.21% |
| Nc1ccc(S(=O)(=O)Nc2cnc3ccccc3n2)cc1 | -11.6% |
| COc1ccc(S(=O)(=O)Cc2ccc(C(=O)N3CCN(c4cccc(C)c4)C(C)C3)o2)cc1 (centres undefined) | -11.2% |
| Cc1ccccc1OCC(=O)OCC(=O)NCCc1ccccc1 | 21% |
| COC(=O)C[C@@H]1CC[C@@H]2[C@H](COc3ccc(NC(=O)c4cc(C)on4)cc3C(=O)N2C)O1 | -12.3% |
| CC(=O)N1Cc2cc(C(=O)NCC(F)(F)F)nc(-c3cccc(-c4cccnc4)c3)c2[C@@H]1CCO | -7.78% |
